An excerpt weighted towards active compounds, which were near 14% of everything screened.
Pf growth 48h: P. falciparum growth inhibition at 48 hours (one generation); P. falciparum luciferase growth in erythrocytes, 48 h; Potency, µM (series often up to 28.7 µM), for the others: at the highest dose activity change, negative = inhibition, hits mostly inhibitors; 5.9% of 310,000 active; AID 504832; note: potency is the fitted concentration of half-maximal effect
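First compound was added to culture medium, then infected red cells at 0.1% parasitemia and 2% hematocrit (final). After incubation at 37 C under 5% CO2, luciferase detection reagent was dispensed and light output recorded.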
Sm TGR inh: S. mansoni TGR enzyme inhibition. Potency, µM (titrated, usually from 114 µM), for inactives: top-dose activity change, negative = inhibition, usual class: inhibitors. purified TGR, DTNB reduction, TNB absorbance 405 nm. 3% of 360,000 active; note: potency is the fitted concentration of half-maximal effect; nearly all actives have a fitted effect of over 60% in size
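Kinetic colorimetric format: TGR-catalysed, NADPH-driven DTNB reduction monitored via TNB absorbance. Enzyme dispensed at 20 nM; compound exposure 15 min at room temperature before reaction start.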
HCMV antiviral: inhibitors of human cytomegalovirus. HFF cells, HCMV-luciferase reporter, 72 h; stronger effect = lower value. activity change, negative = inhibition, % at 57.5 µM. 4.5% of 410,000 active; in the data active = activity change below about -60%; inconclusive = no clear call, values can overlap the other calls; inactive = above about -39%
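Steps: HFFs plated, 16 h 37C; compounds added; HCMV-luciferase added to MOI 1 PFU/cell; 72 h 37C; OneGlo reagent, 5 min room temperature; luminescence read, normalized to controls.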
Giardia FBPA inh: Giardia lamblia aldolase inhibition. purified Giardia FBPA. Potency, µM (highest dose often 59.6 µM), for the others: top-dose activity, negative = inhibition, usual class: inhibitors. 0.71% of 290,000 active. AID 2451; note: potency is the fitted concentration of half-maximal effect; nearly all actives have a fitted effect of over 55% in size
Target sequence (A8B2U2 whole entry, looked up): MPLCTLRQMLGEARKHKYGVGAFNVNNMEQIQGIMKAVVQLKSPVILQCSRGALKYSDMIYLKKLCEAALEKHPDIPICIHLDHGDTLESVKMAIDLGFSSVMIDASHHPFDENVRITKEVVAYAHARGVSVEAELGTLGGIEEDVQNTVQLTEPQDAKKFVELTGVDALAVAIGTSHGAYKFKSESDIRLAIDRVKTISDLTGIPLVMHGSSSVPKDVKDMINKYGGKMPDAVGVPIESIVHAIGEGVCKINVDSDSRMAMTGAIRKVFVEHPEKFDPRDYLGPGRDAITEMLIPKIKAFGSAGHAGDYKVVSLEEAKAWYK
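40 nM FBPA preincubated 10 min at RT with compound (up to 57.5 uM final), then substrate plus GAPDH/TPI/NAD/arsenate coupling and diaphorase/resazurin added. Fluorescence read after 20 min at RT, 525/598 nm.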
Pf growth 96h: inhibits malaria parasite growth, 96 h | P. falciparum luciferase reporter growth, 96 h | Potency, µM (series often up to 28.7 µM), inactives show at the highest dose activity change, negative = inhibition, hits mostly inhibitors | 6.9% of 320,000 active | AID 504834; note: potency is the fitted concentration of half-maximal effect
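96 h incubation, 37 C, 5% CO2, of luciferase-reporter P. falciparum-infected RBCs (2% hematocrit, 0.05% parasitemia final) with test compounds; endpoint luminescence.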
* = called active by the depositor; [ ] = dose if it differs, or a comment. Unless noted, calls come from the whole dose curve; as a rule, active = well fitted curve in the direction sought with a large enough effect; inconclusive = small, poorly fitted or top-dose-only effect, or another doubt; inactive = no such curve, though single readings can be large; an effect the other way counts as inactive or inconclusive. % is set by controls: 0 for no effect and ±100 for the full control effect.

How did O=C(Cn1c(=O)oc2cc(S(=O)(=O)N3CCCC3)ccc21)N1CCN(c2ccccc2F)CC1 do in these assays?
Pf growth 48h: inconclusive; Sm TGR inh: 3%; HCMV antiviral: inconclusive; Giardia FBPA inh: 21%; Pf growth 96h: inconclusive

How did O=S(=O)(NC1CCN(S(=O)(=O)c2c(F)cccc2F)CC1)c1ccc2c(c1)OCCO2 do in these assays?
HCMV antiviral: 12

What do the screens show for `Cc1ccc(NCCC(=O)c2ccc(Cl)cc2)cc1`?
Pf growth 48h: 43%; Sm TGR inh: 6.3µM*; HCMV antiviral: -31; Giardia FBPA inh: inconclusive; Pf growth 96h: 4%

How did CCOC(=O)N1CCN(Cc2ccc(OCC(O)CN3CCCCC3)cc2)CC1 (centres undefined) do in these assays?
Pf growth 48h: -9%; Sm TGR inh: -1%; HCMV antiviral: -11; Giardia FBPA inh: 6%; Pf growth 96h: inconclusive

What do the screens show for `CCC(=O)Nc1cc(-c2nc3ccccc3s2)c(Cl)cc1Cl`?
Sm TGR inh: -10%; HCMV antiviral: -101*

What do the screens show for `CCOc1ccc(-c2nnc(N(CC)C(=O)C3CCC3)s2)cc1`?
Pf growth 48h: inconclusive; Sm TGR inh: 9%; HCMV antiviral: 3; Giardia FBPA inh: -5%; Pf growth 96h: 6.6µM*

How did O=C(Nc1ccc(N2CCN(C(=O)c3ccco3)CC2)cc1)c1ccccc1 do in these assays?
Pf growth 48h: inconclusive; Sm TGR inh: 1%[57.1 µM]; HCMV antiviral: 157; Giardia FBPA inh: -7%; Pf growth 96h: 46%

What do the screens show for `O=C(CSC1=N/C(=C/c2ccco2)C(=O)N1c1ccc(OC(F)F)cc1)NC1CCS(=O)(=O)C1` (centres undefined)?
Pf growth 48h: 3%; Sm TGR inh: 40µM*; HCMV antiviral: -6; Giardia FBPA inh: -18%; Pf growth 96h: -11%

What do the screens show for `O=C1NCN(c2ccccc2)C12CCN(CCCC(c1ccc(F)cc1)c1ccc(F)cc1)CC2`?
Pf growth 48h: 1.9µM*; Sm TGR inh: 20%; HCMV antiviral: 58; Giardia FBPA inh: -1%; Pf growth 96h: 3.7µM*

What do the screens show for `CCOC(=O)Cc1csc(NC(=O)CS(=O)(=O)Cc2ccccc2)n1`?
Pf growth 48h: 9%; Sm TGR inh: -1%; HCMV antiviral: 10; Giardia FBPA inh: 0%; Pf growth 96h: -2%

What do the screens show for `COc1cc(CNCCc2c[nH]c3ccccc23)cc(Cl)c1OCC(N)=O`?
Pf growth 48h: inconclusive; Sm TGR inh: -33%; HCMV antiviral: 26; Giardia FBPA inh: -1%; Pf growth 96h: -13%

How did Cc1nnc(SCC(=O)NNC(=O)c2ccco2)s1 do in these assays?
Pf growth 48h: inconclusive; Sm TGR inh: -14%; HCMV antiviral: -22; Pf growth 96h: 23%

What do the screens show for `CC(=O)N1CCc2cc(S(=O)(=O)NC(CC(C)C)C(=O)NCc3ccccc3Cl)ccc21` (centres undefined)?
Sm TGR inh: -5%; HCMV antiviral: -27

How did S=C(NCC1CCCO1)Nc1cccc2ccccc12 (centres undefined) do in these assays?
Pf growth 48h: 12%; Sm TGR inh: -30%; HCMV antiviral: 4; Giardia FBPA inh: 0%; Pf growth 96h: 1µM*

Results for CCOC(=O)c1c(S(=O)(=O)N2CCN(c3cccc(C(F)(F)F)c3)CC2)c(C)n(C)c1C ?
Sm TGR inh: 1%; HCMV antiviral: 18

How did CC(C)CC(NC(N)=O)C(=O)NCCc1ccc(Cl)cc1Cl (centres undefined) do in these assays?
Pf growth 48h: 0%; Sm TGR inh: -5%; HCMV antiviral: 13; Giardia FBPA inh: 1%; Pf growth 96h: 3%

What do the screens show for `COc1ccccc1Nc1nnc(Cc2ccccc2)c(=O)[nH]1`?
Pf growth 48h: 22%; Sm TGR inh: 2%; HCMV antiviral: 4; Giardia FBPA inh: 1%; Pf growth 96h: 12µM*

What do the screens show for `CCC(C(=O)NCCc1ccc(SC)cc1)n1nc(C)c2c(C)n(-c3ccc(C)cc3)nc2c1=O` (centres undefined)?
Sm TGR inh: -3%; HCMV antiviral: -80*

What do the screens show for `CC(C)c1nc(SCC(=O)N2CC(=O)Nc3ccccc32)c2ccccc2n1`?
Pf growth 48h: -18%; HCMV antiviral: -87*; Giardia FBPA inh: -16%; Pf growth 96h: 47%

Results for COc1ccccc1CNc1ccc(N2CCOCC2)c(C(=O)O)c1 ?
Pf growth 48h: 13%; Sm TGR inh: 2%; HCMV antiviral: 31; Giardia FBPA inh: -13%; Pf growth 96h: 13µM*

How did COc1ccc(CCN2C(=O)CC(Cc3ccccc3)C2=O)cc1OC (centres undefined) do in these assays?
Pf growth 48h: -3%; Sm TGR inh: 17%; HCMV antiviral: inconclusive; Giardia FBPA inh: 0%; Pf growth 96h: 6%

Results for CSc1ccc(C(=O)C2CCCN(Cc3cccn3-c3cccnc3)C2)cc1 (centres undefined) ?
Pf growth 48h: 10µM*; Sm TGR inh: inconclusive; HCMV antiviral: -31; Giardia FBPA inh: -3%; Pf growth 96h: 11%

Results for CCOC(=O)CSc1n[nH]c(-c2ccco2)n1 ?
Sm TGR inh: -13%; HCMV antiviral: 23; Giardia FBPA inh: -26%; Pf growth 96h: 85%

What do the screens show for `COc1cccc(Oc2ncnc(N)c2[N+](=O)[O-])c1`?
Pf growth 48h: 19%; Sm TGR inh: -33%; HCMV antiviral: 25; Giardia FBPA inh: 4%; Pf growth 96h: 4%

Results for COC(=O)c1cc(NCc2ccc3c(c2)OCO3)ccc1N1CCOCC1 ?
Pf growth 48h: -13%; Sm TGR inh: 50µM*; HCMV antiviral: 33; Giardia FBPA inh: inconclusive; Pf growth 96h: 7%[5.75 µM]

What do the screens show for `COc1cccc(N2CCN(c3c4c(nc5ncnn35)CCC4)CC2)c1`?
Pf growth 48h: inconclusive; Sm TGR inh: -22%; HCMV antiviral: -86*; Giardia FBPA inh: 0%; Pf growth 96h: 13µM*

How did Cc1ccc(NC(=O)Cn2nc(-c3ccccc3)nc(Cc3ccc(Cl)cc3)c2=O)cc1 do in these assays?
Sm TGR inh: 7%; HCMV antiviral: -20

Results for CC(C)C[C@H]1CN(CCCC[C@H]2CNC(=O)C(=O)N2CCc2ccccc2)C(=O)C(=O)N1CCC1CCCCC1 ?
HCMV antiviral: -12

How did N#Cc1c(N)n(CCOC(=O)c2cccc([N+](=O)[O-])c2)c2nc3ccccc3nc12 do in these assays?
Pf growth 48h: inconclusive; Sm TGR inh: 7%; HCMV antiviral: -16; Giardia FBPA inh: -18%; Pf growth 96h: 8.3µM*

What do the screens show for `Cc1c(CCOC(=O)CC23CC4CC(CC(C4)C2)C3)sc[n+]1CC(=O)c1ccccc1`?
Pf growth 48h: 13µM*; Sm TGR inh: 0%; HCMV antiviral: 48; Giardia FBPA inh: 4%; Pf growth 96h: 52%

Results for COc1cccc2sc(N(Cc3cccnc3)C(=O)COc3ccccc3)nc12 ?
Sm TGR inh: 2%; HCMV antiviral: 0

What do the screens show for `COc1cc2nc(N3CCN(C(=O)OCc4ccccc4)[C@H](C(=O)NC(C)(C)C)C3)nc(N)c2cc1OC`?
Pf growth 48h: 2.9µM*; Sm TGR inh: 2%; HCMV antiviral: inconclusive; Giardia FBPA inh: -1%; Pf growth 96h: 5.2µM*

Assay outcomes as filed in PubChem.
